# PubChem BioAssay AID463173 (ICCB-Longwood Screening Facility, Harvard Medical School, 2010)
# The campaign covered roughly 52,000 compounds. About 4,300 (8.3%) were called active. Shown is part of a subset that was picked to be rich in actives. Unmarked numbers belong to inactive results. Cut-off read from the data, not from the text of the source: active = survival mostly below about 52% (no sharp cut-off); inactive = mostly above about 56%.
# Tested on: DeltatarO mutant
# Test: growth inhibition of S. aureus wild type versus tarO mutant, primary screen, teichoic acid synthesis inhibitors, RN4220, OD600 (AID 463173)
# Settings: OD600, 18 h, stronger effect = lower value, screened at 18.75 µg/mL (by protocol)
row,SMILES,survival
1,CC(CNC(=O)c1ccc(Cn2c(=O)c3cccn3c3cccnc32)cc1)c1ccccc1 (centres undefined),41% (active)
2,Cc1ccc(NC(=O)c2ccc(NC(=O)CCS(=O)(=O)c3cccs3)cc2)cc1F,81%
3,CCN1CCc2c(sc(NC(=O)c3ccc(S(=O)(=O)N(C)C4CCCCC4)cc3)c2C(N)=O)C1,80%
4,COc1ccccc1NC(=O)c1ncn(-c2ccccc2)n1,115%
5,Cc1ccc(-c2cn3c(n2)sc2cc(C(=O)NCCCN4CCCCC4)ccc23)cc1,-3% (active)
6,CCCN1C(=O)c2[nH]nc(-c3ccccc3O)c2C1c1cccc(OCc2ccccc2)c1 (centres undefined),8% (active)
7,CCc1ccccc1NC(=O)c1cc(S(=O)(=O)NCCc2ccc(OC)c(OC)c2)ccc1F,8% (active)
8,COc1ccc(Nc2cc(C)nc(-n3nc(C)cc3C)n2)cc1Cl,81%
9,O=C(c1ccccc1)N1CCC(c2nc3c(nnn3Cc3ccccc3)c(=O)[nH]2)CC1,13% (active)
10,COc1ccc(-n2ccn(CC(=O)Nc3ccc(C)cc3C)c(=O)c2=O)cc1,79%
11,CN(C)c1ccc(C(C(=O)NCC2CCCO2)N(C(=O)Cn2nnc3ccccc32)c2ccc3c(c2)OCO3)cc1 (centres undefined),90%
12,COc1cc(NC(=O)Cn2c(=O)n(Cc3ccccc3)c(=O)c3oc4ccccc4c32)cc(OC)c1,85%
13,COc1ccc(C(=O)Oc2c(Sc3ccccc3)c(C)nn2-c2ccccc2)cc1OC,47%
14,Cc1ccc(Sc2c(C)nn(C(C)(C)C)c2OC(=O)CC(C)C)cc1,-9% (active)
15,CCOc1ccc(NC(=O)CSc2nc3c(oc4ccccc43)c(=O)n2CCOC)cc1,74%
16,CC(C)OC(=O)c1cccc(NC(=O)Cn2nnc3sc4c(c3c2=O)CCCC4)c1,75%
17,Cc1cccc(CNC(=O)c2sc3ncnc(N(C)C4CCCCC4)c3c2C)c1,46% (active)
18,O=C(NC1CC1)C1CCN(C(=O)c2ccc(Cl)cc2)CC1,86%
19,COc1ccc(Cl)cc1NC(=O)CCc1c(C)nc2c(c1C)c(=O)n(C)c(=O)n2C,94%
20,COc1ccc(CNC(=O)C(C)n2nc(C)c3sc4ccccc4c3c2=O)cc1OC (centres undefined),67%
21,Cc1ccc(NC(=O)c2ccc(Br)cc2)c(C(=O)c2ccccc2)c1,-2% (active)
22,Cc1ccccc1N1CC(c2nc3ccccc3n2Cc2ccc(Br)cc2)CC1=O (centres undefined),25% (active)
23,O=C(CSc1nnc(-c2ccccc2F)o1)Nc1cccc(C(F)(F)F)c1,54%

row,SMILES,survival
1,CCC(C(=O)Nc1cc(-c2nc3cccnc3s2)ccc1C)c1ccccc1 (centres undefined),37% (active)
2,Cc1cc(C)c(OCC(=O)N(Cc2ccc(N(C)C)cc2)Cc2ccco2)c(C)c1,49%
3,Cc1ccc2nc(NN)nc(-c3ccccc3)c2c1,98%
4,Cc1c(Cl)ccc2sc(N3CCN(C(=O)CS(=O)(=O)c4ccccc4)CC3)nc12,106%
5,Cc1cc2oc(C(=O)Nc3nc(-c4ccccc4)ns3)c(C)c2cc1Cl,45% (active)
6,COc1ccc(C2C=C(c3ccccc3)Nc3nc(NC(=O)/C=C/c4ccc(F)cc4)nn32)cc1 (centres undefined),51%
7,Cc1cccn2c(=O)cc(COc3ccc(NC(=O)COc4ccc(F)cc4)cc3)nc12,89%
8,COc1ccc(NC(=O)Cn2c(=O)n(CCC(=O)NCC3CCCO3)c(=O)c3cc(OC)c(OC)cc32)cc1 (centres undefined),72%
9,CCCCN1CC(c2nc3ccccc3n2CCCCOc2cccc(C)c2C)CC1=O (centres undefined),2% (active)
10,CCn1c(=O)c2cc(C(=O)N3CCN(c4cccc(Cl)c4)CC3)sc2c2ccccc21,62%
11,COc1ccc(-c2cc(C(=O)OCC(=O)c3cccc(OC)c3)c3cccc(Cl)c3n2)cc1,74%
12,Cc1ccccc1S(=O)Cc1ccc(C(=O)NCc2ccccc2Cl)o1 (centres undefined),73%
13,CCC1CN(C(=O)N2CCC(C(=O)NCCCc3ccccc3)CC2)c2ccccc2O1 (centres undefined),69%
14,O=C(Nc1ccccc1F)C(c1ccccc1)N1Cc2ccccc2C1=O (centres undefined),72%
15,O=C1Nc2c(c(=O)[nH]c(=O)n2-c2ccc(F)cc2)C1(NS(=O)(=O)c1ccc(Cl)cc1)C(F)(F)F (centres undefined),59%
16,COc1ccc(Nc2ncc(C(=O)N3CCN(c4cccc(Cl)c4)CC3)c3ccccc23)cc1,62%
17,Cc1ccc(NC(=O)C(c2ccccc2)N2Cc3ccccc3C2=O)cc1Cl (centres undefined),75%
18,COc1cccc2cc(C(=O)NCCc3c(C)[nH]c4ccc(F)cc34)c(=O)oc12,53%
19,COc1ccc(Cn2c(SCC(=O)N3CCN(c4ccc(F)cc4)CC3)nc3ccccc32)cc1,47% (active)
20,COC(=O)c1c(NC(=O)c2cc3nc(-c4ccc(Br)cc4)cc(C(F)(F)F)n3n2)sc2c1CCCC2,70%
21,COC(=O)c1sc2cccc(F)c2c1S(=O)(=O)NCc1ccc(F)cc1,103%
22,Cc1cc(C)c2oc(-c3cccc(NC(=O)c4ccco4)c3)nc2c1,87%
23,Cc1ccc(-n2nc(C)c3c(C)cc(=O)n(CC(=O)N4CCCc5ccccc54)c32)cc1,80%

row,SMILES,survival
1,CCOC(=O)CSc1nnc(CNc2ccc(C)cc2C)n1-c1ccccc1,58%
2,COc1cccc(-c2cc(C(=O)Nc3ccc(F)cc3)[nH]n2)c1,73%
3,CCn1c(SCC(=O)OC)nnc1-c1ccc(O)cc1,99%
4,CCOc1ccc(C(=O)Nc2onc3c2CCCC3)cc1,72%
5,CC(C)(C)c1ccc(C(=O)NCC(c2ccco2)S(=O)(=O)c2ccc(F)cc2)cc1 (centres undefined),126%
6,COc1cc(NC(=O)c2nn(C)c3c2CS(=O)(=O)c2ccccc2-3)cc(OC)c1,68%
7,CNc1oc(-c2ccc(COc3ccc(C)cc3)o2)nc1C#N,77%
8,O=C(Oc1ccc2c(c1)OCO2)c1cccc(S(=O)(=O)N2CCCC2)c1,58%
9,COc1ccc(CCNC(=O)CCn2c(=O)c3ccccc3n(Cc3c(C)cc(C)cc3C)c2=O)cc1OC,89%
10,CCOc1ccc(NC(=O)Cn2ncc3c2-c2cc(C)ccc2OC3)cc1,73%
11,CCN(CC)c1ccc(NC(=O)CN2CCN(c3ccccc3F)CC2)cc1,75%
12,CCOc1ccc(NC(=O)C2CCCN(c3cnccn3)C2)cc1 (centres undefined),86%
13,COc1ccccc1CNc1ncnc2c1nc1n2CCCC1,80%
14,CCC(C)c1ccc(NC(=O)CSc2nncn2N)cc1 (centres undefined),76%
15,O=C1c2ccccc2-c2nc3ccccc3c(=O)n21,106%
16,Cc1cccc(NC(=O)c2ccc3c(c2)CCN3S(=O)(=O)c2ccccc2)c1C,38% (active)
17,CCCN(CCC)CCNC(=O)c1sc2nc3n(c(=O)c2c1C)CCCCC3,62% (active)
18,O=C(c1ccc2c(c1)N(Cc1ccc(Cl)cc1)C(=O)c1ccccc1S2(=O)=O)N1CCCCCC1,64%
19,CCN1C(=O)N(CC)C2NC(=S)NNC21 (centres undefined),91%
20,COc1ccccc1CNC(=O)COCc1cc(-c2ccc3c(c2)OCO3)on1,25% (active)
21,O=C1CC(c2ccccc2)Sc2ccccc2N1Cc1ccccc1F (centres undefined),96%
22,COc1cc(Cl)c(C)cc1Nc1nc2ccccc2nc1NS(=O)(=O)c1ccccc1,116%
23,CCc1ccc(-n2c(=O)c3cccnc3n2CC(=O)N(CC)c2cccc(C)c2)cc1,94%
